Source: PubChem BioAssay (NCATS)
Inconclusive results are not listed. Where a call stands in place of a potency, no number is given. Calls of active or inactive are those of the source. Calls follow the shape of the dose curve; as a rule, active = well fitted inhibition curve with a large enough effect; inconclusive = small, poorly fitted or top-dose-only effect; inactive = no such curve, though single readings can be large or run the other way.

Key:
[1] = test system: Zika virus NS2B-NS3 protease (unlinked complex); assay: Primary screen GU Rhodamine qHTS for Zika virus inhibitors: Unlinked NS2B-NS3 protease assay (AID 1347159); also: nearly all actives have a fitted effect of over 60% in size; also: potency is read from the fitted curve at half-maximal effect
Procedure, shortened: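 Unlinked NS2B/NS3, 25 nM; Rhod110 peptide, 1.5 microM; compounds, up to 114 microM. Reaction run 15 min at RT in 10 mM Tris-HCl pH 8.0, 0.01% Tween 20; kinetic fluorescence change fitted with a 4-parameter Hill model.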

[2] = test system: Zika virus NS2B-NS3 protease (linked construct); assay: Primary screen NINDS Rhodamine qHTS for Zika virus inhibitors (AID 1347160); also: nearly all actives have a fitted effect of over 55% in size
Procedure, shortened: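 Single-chain NS2B-NS3 protease, 25 nM, pH 8.0; compounds preincubated 15 min. Activity: Rhodamine110 release from 1.5 microM substrate over 15 min, room temperature, data fitted to 4-parameter Hill.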

Row | SMILES | Potency [1] | Potency [2]
1 | O=c1[nH]cnc2c([C@@H]3N[C@H](CO)[C@@H](O)[C@H]3O)c[nH]c12 | inactive | inactive
2 | C=C1C(=O)O[C@@H]2C[C@H](C)[C@@H]3CC(=O)[C@H](O)[C@@]3(C)C[C@H]12 | inactive | inactive
3 | O=S(=O)(Nc1ccccc1N1CCCCC1)c1ccc(Cl)s1 | inactive | inactive
4 | CCC(C)CNCC(=O)N1CCc2sccc2C1COc1cccc(C)c1 (centres undefined) | inactive | inactive
5 | O=C(N[C@H]1CCC[C@H](CO)C1)C1CCN(c2nc3cc(Cl)c(-c4ccc(Cl)cc4)cc3o2)CC1 | inactive | inactive
6 | C=C1C(=O)OC2C3=C(C)C(=O)CC3C(C)CC(O)C12 (centres undefined) | inactive | inactive
7 | CC[N+]1(C/C2=C/CCCCCC2)CCC(NC(=O)C2c3cc(Cl)ccc3Oc3ccc(Cl)cc32)CC1 (centres undefined) | inactive | inactive
8 | COC(=O)CC[C@@H](C)C1CCC2C3CCC4C[C@H](OC(C)=O)CCC4(C)C3C[C@H](O)C21C (some centres undefined) | inactive | inactive
9 | CNC(=O)COC(=O)N1CCC(CCc2ccc(Cl)cc2)CC1 | inactive | inactive
10 | CC(=O)NCc1cccc(OC[C@@H](O)CNCCc2ccc(NS(=O)(=O)c3ccccc3)cc2)c1 | inactive | inactive
11 | Cc1ccc(NC(=O)N2CCN(c3nc(N)nc4sc(-c5cccnc5)nc34)CC2)cc1 | inactive | inactive
12 | COc1ccc(C#Cc2ccc(C(=O)N3CCC[C@@H](CO)C3)cc2)cc1 | inactive | inactive
13 | O=C(Nc1ccccc1C(=O)NC1CCCCNC1=O)c1cc2ccccc2s1 (centres undefined) | 31.6 µM (active) | inactive
14 | COc1ccc(-c2cnc3c(-c4cccc5ncccc45)cnn3c2)cc1 | inactive | inactive
15 | COC(=O)C[C@H]1[C@]2(C)C3=C(C)[C@H](c4ccoc4)C[C@H]3O[C@@H]2[C@H](O)C2[C@](C)(C(=O)OC)C=CC(=O)[C@@]21C (some centres undefined) | inactive | inactive
16 | COc1cc(NC(=O)c2cc(C3CC3)on2)c(OC)cc1Cl | inactive | inactive
17 | C=C(C)Cn1c(SCC(=O)c2cccs2)nc2sc3c(c2c1=O)CCCC3 | inactive | inactive
